CHX counter: affects cycloheximide protein synthesis inhibition readout, counter-screen; AID 2314; actives 12% (n = 300,000); max response, %; cell reporter, cycloheximide protein synthesis inhibition counterscreen; in the data active means max response mostly above about 13%, no sharp cut-off; inactive means mostly below about 14%; further: read at 38.3 µM for the half of the compounds with a filed dose; 0% is about no effect
LASV entry inh: blocks Lassa virus binding to or entry into cells | Potency, µM (doses to about 37.9 µM), for inactives: top-dose activity change, negative = inhibition, hits mostly inhibitors | AID 540256 | actives 1.2% (n = 300,000) | Lassa virus pseudotype entry inhibition, cell reporter; calls by dose curve; tested in HEK293 cells; further: potency means the concentration at half of the fitted maximal effect; on the % scale 0 is the no-effect control and ±100 the full control effect; nearly all actives have a fitted effect of over 50% in size
Marburg entry inh: Marburg virus entry inhibition; Marburg virus pseudotyped entry inhibition, cell reporter; Potency, µM (series often up to 37.8 µM), for inactives: at the highest dose activity change, negative = inhibition, hits mostly inhibitors; actives 1.8% (n = 300,000); AID 540276; calls by dose curve; tested in HEK293 cells; further: potency means the concentration at half of the fitted maximal effect; on the % scale 0 is the no-effect control and ±100 the full control effect
Shiga toxin inh: blocks Shiga toxin action in Vero cells | actives 9.2% (n = 290,000) | Vero cells, Shiga toxin protein synthesis inhibition reporter | AID 2315 | inhibition, % at 38.7 µM; in the data active means inhibition mostly above about 28%, no sharp cut-off; inactive means mostly below about 43%; further: 0% is about no effect
Pf growth 48h: inhibits P. falciparum growth in the first generation, 48 h; P. falciparum luciferase growth in erythrocytes, 48 h; Potency, µM (top dose mostly 28.7 µM), inactives show at the top dose activity change, negative = inhibition, actives largely listed as inhibitors; actives 5.9% (n = 310,000); AID 504832; further: potency means the concentration at half of the fitted maximal effect; on the % scale 0 is the no-effect control and ±100 the full control effect
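Compounds are pin-transferred into medium, infected erythrocytes (2% hematocrit, 0.1% parasitemia final) are added, and plates sit one parasite generation at 37 C in 5% CO2. Detection reagent is then added and luminescence measured.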
Pf growth 96h: P. falciparum growth inhibition at 96 hour, primary screen for plastid delayed-death inhibitors; P. falciparum luciferase reporter growth, 96 h; Potency, µM (titrated, usually from 28.7 µM), inactives show at the highest dose activity change, negative = inhibition, actives largely listed as inhibitors; actives 6.9% (n = 320,000); AID 504834; further: potency means the concentration at half of the fitted maximal effect; on the % scale 0 is the no-effect control and ±100 the full control effect
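Luminescence readout: decreased luciferase signal marks inhibited growth of reporter-expressing P. falciparum in infected red cells (2% hematocrit, 0.05% parasitemia final), exposed to compound two generations (96 h, 37 C, 5% CO2).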
The depositor's hits bear a star; i = inactive; ? = inconclusive; . = no result shown; + = active, no number; [ ] = remark or other dose. Shown are actives, neighbours in structure and some others; about 19% of the full set was active somewhere. Unless noted, the call rests on the fitted dose curve; in most records, active means well fitted inhibition curve with a large enough effect; inconclusive means small, poorly fitted or top-dose-only effect, or another doubt; inactive means no such curve, though single readings can be large or run the other way.

SMILES	CHX counter	LASV entry inh	Marburg entry inh	Shiga toxin inh	Pf growth 48h	Pf growth 96h
CC(C)C(NC(=O)c1ccc(C(C)(C)C)cc1)C(=O)Nc1ccc(N2CCOCC2)cc1 (centres undefined)	.	.	.	.	13µM*	?
COc1ccc(CNc2ccc(C)c(C)c2)cc1	41*	-9%	17%[46.1 µM]	57*	69%	0%
Cc1ccc(-n2c(SCC(=O)N3CCOCC3)nc(O)cc2=O)cc1	6	5%	6%	-13	10%	?
O=C(Nc1ccncc1)c1ccccc1Cl	13	.	.	37*	35%	?
CSc1ncc(Cl)c(C(=O)Nc2ccc(S(=O)(=O)Nc3nccc(C)n3)cc2)n1	31*	?	-2%	70*	178%	37%
Cc1cccc(NC(=O)NCCc2c[nH]c3ccccc23)c1	15	-1%	?	31	-1%	37%
COC(=O)c1cccc(NC(=O)c2cccc(OC)c2)c1	53*	?	-12%[46.1 µM]	104*	160%	27%
CCc1nnc(NC(=O)CSc2nnc(-c3ccc(S(=O)(=O)N(CC)CC)cc3)n2CC)s1	-3	-16%	-4%	-2	.	?
O=C(NCc1ccc(Cl)cc1)C(=O)c1c[nH]c2ccccc12	14	.	.	31	13%	1%
CCOc1ccccc1/C=C/c1onc(C)c1S(=O)(=O)N1CCC(C(=O)N2CCCCCC2)CC1	-2	.	.	-7	7.4µM*	?
O=C(COc1ccc(Cl)cc1Br)NC1CC1	.	.	.	.	72%	82%
CCCC(c1nnnn1CS(=O)(=O)c1ccc(C)cc1)N1CCN(C2CCCC2)CC1 (centres undefined)	-8	22%	?	-1	?	7%
O=C(CCn1cnnn1)Nc1ccccc1F	0	13%	10%	-18	13%	4.7µM*
CCc1ccc2oc(=O)cc(CN3CCCCC3)c2c1	-3	17%[46.1 µM]	-1%[46.1 µM]	-8	12µM*	5.2µM*
CCOC(=O)CC1C(=O)NCCN1C(=O)c1cc2c(=O)n3ccccc3nc2s1 (centres undefined)	25	.	.	12	.	10µM*
CC(=O)Nc1ccc(NC(=O)C(C)OC(=O)c2c(C)nn(-c3ccccc3)c2Cl)cc1 (centres undefined)	.	3.5µM*	-9%	.	?	?
CCN(CC)S(=O)(=O)N1CCC(C(=O)NC2CCCC2)CC1	-2	12%	4%	-8	0%	-22%
Cc1cc(C)cc(NC(=O)CC2NCCNC2=O)c1 (centres undefined)	1	-12%	7%	18	.	4%
O=S(=O)(Nc1ccc(Cl)c(Cl)c1)N1CCOCC1	-1	.	.	13	7%	4.7µM*
COC(=O)COc1c(Cl)cc(C(c2c(C)[nH][nH]c2=O)c2c(C)[nH][nH]c2=O)cc1OC	-3	-16%[46.1 µM]	-19%[46.1 µM]	-3	-28%	42%
Cc1ccc(/C=C2\SC(=S)N(CCCC(=O)N3CCOCC3)C2=O)cc1	7	-6%[46.1 µM]	-15%[46.1 µM]	3	13µM*	-21%
O=C(c1ccc(-c2nnc(Nc3cccc(Cl)c3)c3ccccc23)cc1)N1C[C@H]2C[C@H](C1)c1cccc(=O)n1C2	1	?	?	-20	13µM*	6.6µM*
CCOC(=O)C1(Cc2cccc(Cl)c2)CCCN(CCO)C1 (centres undefined)	-1	0%[46.1 µM]	?	-5	?	?
CC1CN(C(=O)COc2ccc3ccccc3c2)CC(C)O1 (centres undefined)	.	6%	1%	.	.	.
CCC(=O)Nc1ccc2c(c1)ncn2-c1ccc(OC)cc1	46*	-2%	?	66*	-11%	98%
SMILES	CHX counter	LASV entry inh	Marburg entry inh	Shiga toxin inh	Pf growth 48h	Pf growth 96h
COc1ccccc1C(=O)NC(C)c1ccc(-n2ccnc2)cc1 (centres undefined)	-2	-6%[46.1 µM]	-5%[46.1 µM]	-8	?	?
CCOC(=O)c1c(/N=C/c2c(O)n(-c3ccccc3F)c(=S)[nH]c2=O)sc2c1CCCC2	9	5%	4%	-5	.	20%
Cc1cc2c(C)nc(N/N=C/c3ccc([N+](=O)[O-])cc3)nc2o1	-6	19%	25%	-6	17%	?
CCOC(=O)Nc1c2ccccc2nc2ccccc12	3	.	.	13	15µM*	10µM*
CCOc1cc(C2Nc3ccccc3C(=O)N2c2ccccc2OC)ccc1O (centres undefined)	-1	3%	?	-19	.	?
Cc1nn(-c2cccc(C(F)(F)F)c2)c(Cl)c1/C=N/Nc1cccc(C(=O)O)c1	106*	?	?	+	257%	i

Screens from PubChem BioAssay.
